Inconclusive results are not listed. Calls of active or inactive are those of the source. Calls follow the shape of the dose curve; as a rule, active = well fitted cell-killing curve with a large enough effect; inconclusive = small, poorly fitted or top-dose-only effect, or effect the other way; inactive = no such curve, though single readings can be large or run the other way.
Potency is read from the fitted curve at half-maximal effect.

The assay is described as follows: qHTS of pediatric cancer cell lines to identify multiple opportunities for drug repurposing: Confirmatory screen for NB1643 cells (AID 1347109). Also: nearly all actives have a fitted effect of over 45% in size. The following applies: NB1643 neuroblastoma cell viability; series mostly up to 45.9 µM. An excerpt: Drug repurposing or repositioning has been offered as a strategy for drug development in oncology programs. This approach has special potential for childhood cancers and other rare or orphan diseases, where the expected return on new drug development has been a disincentive to pharmaceuticals.
In this project we exploit the poly-pharmacology of drugs to discover new indications via phenotypic screening of a panel of 19 well-characterized cell lines derived from solid tumors seen in children and adolescents. The goal is to identify approved drugs with previously unrecognized anticancer properties that has the potential to reveal new mechanisms and biological processes involved in carcinogenesis or drug resistance. We employed a titration-based paradigm (quantitative high-throughput screening or qHTS), where all compounds were tested at multiple concentrations for their effect on cell viability. Concentration-response curves (CRCs) were derived directly from the primary screen, and both potency and efficacy values were used to identify compounds with robust bioactivity profiles. We screened the NIH Chemical Genomics Center (NCGC) Pharmaceutical Collection (NPC) and Mechanism Interrogation Plate (MIPE) small molecule collections of approved and investigational compounds against these cell lines; and measured metabolically active cells after 48 hours of compound treatment as a proxy for cell viability.
Assay Submitter: Nathalia J. Martinez, National Center for Advancing Translational Sciences, National Institutes of Health, Rockville, MD, USA; email: natalia.martinez@nih.gov
[1] Shen, M et al. Quantitative high-throughput phenotypic screening of pediatric cancer cell lines identifies multiple opportunities for drug repurposing. Oncotarget 2017 Dec 19;9(4):4758-4772. PMID 29435139.
The cells were obtained from University of North Carolina (UNC), Pediatric Preclinical Testing Program (PPT), and Coriell Institute (CI).
qHTS cell viability assay:
Cells were assayed in growth media at a density of 500-1,000 cells/well. Five microliters of cells were dispensed into 1,536-well, white, solid-bottom, TC-treated plates (Greiner Bio One) using a multidrop dispenser and incubated at 37 degrees C, 5% CO2, under a humidified atmosphere for 5 hours. Twenty-three nanoliters of compounds and controls (neutral control DMSO or positive control bortezomib at final concentration of 2.3 µM) were subsequently transferred by Kalypsys pintool. For primary screens, the MIPE collection was tested at 11-point dilutions (final concentrations range from 0.78 nM to 46 µM) and the NPC collection at 8-point dilutions (final concentrations range from 0.59 nM to 46 µM). Compounds tested in follow-up screens were assayed at 11-point dilutions. Cells were incubated for 48 hours, followed by addition of 3 µL of CellTiter-Glo (Promega). After a 15 min incubation at room temperature, samples were analyzed for luminescence intensity using a ViewLux High-throughput CCD imager equipped with clear filters.
(In general: In qHTS, concentration-response curves come from the screen itself.)
In the case of `Cc1cc(Nc2cc(N3CCN(C)CC3)nc(Sc3ccc(NC(=O)C4CC4)cc3)n2)n[nH]1`, the Potency is 4.14 µM (active). Take `O=c1[nH]nc(Sc2ncc([N+](=O)[O-])s2)n1-c1ccc2c(c1)OCCO2`: the Potency is 7.37 µM (active). Take `Cc1c(CN2CCN(S(C)(=O)=O)CC2)sc2c(N3CCOCC3)nc(-c3cnc(N)nc3)nc12`: the Potency is 1.31 µM (active).

Take `Cn1c2ccccc2c2c3c(c4c5ccccc5n(CCC#N)c4c21)CNC3=O`: the Potency was 20.8 µM (active). `NC(=O)Nc1cc(-c2cccc(F)c2)sc1C(=O)N[C@H]1CCCNC1`: the Potency is 0.928 µM (active). `CNC(=O)c1c(F)cccc1Nc1nc(Nc2cc3c(cc2OC)CCN3C(=O)CN(C)C)nc2[nH]ccc12`: the Potency was 0.465 µM (active). `Cc1cnc(-c2cnc(NCCNc3ccc(C#N)cn3)nc2-c2ccc(Cl)cc2Cl)[nH]1`: the Potency result is “inactive”.

As for `Cc1nc2cnc3ccc(C#Cc4cccnc4)cc3c2n1-c1ccc(C(C)(C)C#N)cc1`, the Potency was 12 µM (active). As to `Cc1c(Cn2c(C)nc3c(C(=O)O)cc(N4CCOCC4)cc32)cccc1C(F)(F)F`, the Potency entry is “inactive”. The figure for `CC(C)[C@H](C(=O)Nc1ccc(C(=O)NO)cc1)c1ccccc1` is 0.585 µM (active).

For `Cc1[nH]c2ccccc2c1CCNCc1ccc(C=CC(=O)NO)cc1`, the Potency is 0.117 µM (active). In the case of `Cc1cc(Nc2cc(NC(=O)c3c(Cl)cccc3Cl)ccn2)nc(N)n1`, the Potency was 5.85 µM (active). Regarding `CC[C@H]1CN2CCc3cc(OC)c(OC)cc3[C@H]2C[C@@H]1C[C@@H]1NCCc2cc(OC)c(OC)cc21`, the Potency is 1.85 µM (active).

`Cc1c(C)n(Cc2ccc(-c3ccccc3C(=O)O)cc2)c2ccc(C(=O)N[C@@H](C)c3ccc([N+](=O)[O-])cc3)cc12`: the Potency result was “inactive”. As for `CC(=O)OCC(=O)[C@@]1(O)[C@H](C)C[C@H]2[C@@H]3C=C(C)C4=Cc5c(cnn5-c5ccccc5)C[C@]4(C)[C@@H]3[C@@H](O)C[C@@]21C`, the Potency was 10.4 µM (active). With `CC(C)(C)c1cc(NC(=O)Nc2ccc(-c3cn4c(n3)sc3cc(OCCN5CCOCC5)ccc34)cc2)no1`, the Potency is 16.5 µM (active). On to `COC(=O)Nc1nc2ccc(C(=O)c3ccc(F)cc3)cc2[nH]1`, for which the Potency is 2.33 µM (active). With `C[C@@H](Oc1cc(-n2cnc3ccc(CN4CCN(C)CC4)cc32)sc1C(N)=O)c1ccccc1C(F)(F)F`, the Potency is 42.7 µM (active). Turning to `Nc1ccccc1NC(=O)c1ccc(CNC(=O)OCc2cccnc2)cc1`, the Potency is 2.14 µM (active). On to `COc1cc2c(NC3CCN(C(C)C)CC3)nc(C3CCCCC3)nc2cc1OCCCN1CCCC1`, for which the Potency was 23.3 µM (active). With `COc1cc2c(Oc3ccc(-c4cnc(Nc5ccc(F)cc5)n(C)c4=O)cc3F)ccnc2cc1OCCCN1CCOCC1`, the Potency was 11.7 µM (active). Regarding `COc1cc(=C2C=c3ccccc3=N2)[nH]c1=Cc1[nH]c(C)cc1C`, the Potency was 14.7 µM (active). As for `COC(=O)c1ccc2c(C(=Nc3ccc(N(C)C(=O)CN4CCN(C)CC4)cc3)c3ccccc3)c(O)[nH]c2c1`, the figure is 16.5 µM (active); as for `CCS(=O)(=O)c1cccc(-c2cc(C(=O)NC3CCN(C)CC3)c(C)c3[nH]c4ncc(C)cc4c23)c1`, 0.414 µM (active); as for `O=C(C=Cc1cccnc1)NCCCCC1CCN(C(=O)c2ccccc2)CC1`, “inactive”. As to `Cc1nc(N)ncc1-c1nc(N2CCOCC2)c2sc(C(C)(C)O)cc2n1`, the Potency was 1.65 µM (active). `CN1CCN(c2cc(C(=O)Nc3ccc4c(c3)-c3c(c(C(N)=O)nn3-c3ccc(F)cc3)CC4)c(Cl)cn2)CC1`: the Potency was 23.3 µM (active). `CC(=O)Nc1nc(C)c(-c2ccc(Cl)c(S(=O)(=O)NCCO)c2)s1`: the Potency was 16.5 µM (active). As for `CC=C1NC(=O)[C@H]2CSSCCC=C[C@H](CC(=O)N[C@H](C(C)C)C(=O)N2)OC(=O)[C@H](C(C)C)NC1=O`, the Potency result is “inactive”. For the molecule `O=C(O)c1ccc2cc(-c3ccc(O)c(C45CC6CC(CC(C6)C4)C5)c3)ccc2c1`, the Potency is 2.93 µM (active). For the molecule `COc1cccc2c(NCc3ccccc3)nc(-n3c(N)nc4ccccc43)nc12`, the Potency is 7.37 µM (active). As for `CN1CC[C@@H](c2c(O)cc(O)c3c(=O)cc(-c4ccccc4Cl)oc23)[C@@H](O)C1`, the figure is 0.261 µM (active); as for `C=CC(=O)Nc1cc2c(Nc3ccc(F)c(Cl)c3)ncnc2cc1C#CC(C)(C)N1CCN(C)CC1`, 5.37 µM (active).

With `COc1cc2nccc(Oc3ccc(NC(=O)C4(C(=O)Nc5ccc(F)cc5)CC4)cc3)c2cc1OC`, the Potency entry is “inactive”.

As to `Cc1ccc(C(=O)Nc2cccc(C(F)(F)F)c2)cc1-c1ccc2nc(NCCN3CCOCC3)ncc2c1`, the Potency was 6.57 µM (active). Take `Nc1ncnc2c1c(-c1cnc3[nH]ccc3c1)nn2C1CCCC1`: the Potency was 8.27 µM (active).

`OCCCNc1cc(-c2ccnc(Nc3cccc(Cl)c3)n2)ccn1`: the Potency was 0.104 µM (active). As to `COc1cc(Nc2ncc(F)c(Nc3ccc4c(n3)N(COP(=O)(O)O)C(=O)C(C)(C)O4)n2)cc(OC)c1OC`, the Potency was 5.85 µM (active). With `Cc1[nH]nc2ccc(-c3cncc(OC[C@@H](N)Cc4ccccc4)c3)cc12`, the Potency was 1.17 µM (active).

Consider `CC(C)(O)c1cc2nc(-c3cnc(N)nc3)nc(N3CCOCC3)c2s1`, for which the Potency was 1.47 µM (active).
